An excerpt weighted towards active compounds, which were near 3.4% of everything screened.
GPR151 activ: activates the human receptor GPR151; Q8TDV0; activation, % at 11.2 µM; 650,000 tested, 1% active; PathHunter beta-arrestin GPR151 cells, luminescence; in the data active = activation above about 4.9%;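 also: 0% = median of compound wells and 100% = cells with positive control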
FBW7 activator: activators of human E3 ligase FBW7. AlphaScreen FBW7–phospho-cyclin E peptide binding, activator screen. normalized activity (activation), % at 26.1 µM. 650,000 tested, 0.13% active. AID 1259310; in the data active = normalized activity above about 1.9%;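 also: purified mutant Fbw7 with reduced substrate affinity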
Target sequence (Q969H0 whole entry, looked up): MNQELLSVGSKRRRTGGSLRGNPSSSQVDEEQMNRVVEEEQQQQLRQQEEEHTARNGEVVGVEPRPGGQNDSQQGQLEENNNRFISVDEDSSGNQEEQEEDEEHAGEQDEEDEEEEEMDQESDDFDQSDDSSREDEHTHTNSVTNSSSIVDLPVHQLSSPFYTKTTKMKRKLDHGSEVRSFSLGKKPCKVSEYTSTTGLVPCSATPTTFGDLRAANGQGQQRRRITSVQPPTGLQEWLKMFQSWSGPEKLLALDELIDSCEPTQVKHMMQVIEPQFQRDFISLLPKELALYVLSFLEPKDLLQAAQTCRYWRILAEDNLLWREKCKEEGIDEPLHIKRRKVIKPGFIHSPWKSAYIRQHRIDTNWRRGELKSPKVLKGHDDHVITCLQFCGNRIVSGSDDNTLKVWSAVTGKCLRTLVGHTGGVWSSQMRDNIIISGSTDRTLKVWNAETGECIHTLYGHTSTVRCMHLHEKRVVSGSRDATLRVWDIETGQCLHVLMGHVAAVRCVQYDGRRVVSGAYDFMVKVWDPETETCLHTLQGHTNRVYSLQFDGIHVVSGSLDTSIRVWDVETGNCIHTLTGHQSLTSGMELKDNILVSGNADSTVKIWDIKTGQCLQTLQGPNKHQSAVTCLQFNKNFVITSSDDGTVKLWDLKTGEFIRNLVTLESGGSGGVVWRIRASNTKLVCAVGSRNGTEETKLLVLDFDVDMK
TEAD-YAP inh: TEAD-YAP interaction inhibition. HEK-TIYL cells, TEAD-Gal4/YAP UAS-luciferase luminescence. inhibition, % at 9.12 µM. 640,000 tested, 1.4% active. AID 1259422; in the data active = inhibition above about 32%;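 also: 0% = median of test compound wells and 100% = reference inhibitor wells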
MITF inh: inhibitors of human MITF; 650,000 tested, 0.91% active; O75030; inhibition, % at 2.6 µM; AlphaScreen MITF homodimerization, bead proximity signal; in the data active = inhibition above about 50%;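 also: 0% = vehicle wells with protein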
GPR151 confirm: confirmation of human GPR151 activators. shares compounds with GPR151 activ. GPR151 PathHunter beta-arrestin cells, luminescence, 90 min; % of EA-reagent control over plate median. activation, % at 11.2 µM. 6,700 tested, under 10 active. AID 1508609;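 active = mean percent activation across replicates above the confirmation screen cutoff of 4.91%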
GPR119 ag: counter-screen for GPR151 activators: effect on human GPR119; shares compounds with GPR151 activ; AID 1508611; activation, % at 11.2 µM; GPR119 PathHunter beta-arrestin cells, luminescence, 90 min; 0 = compound-well median, 100 = enzyme-acceptor control; 6,700 tested, 0.3% active;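 active = mean percent activation in the counterscreen above 29.09%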;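 also: counterscreen on off-target GPR119 to flag nonselective hits from the GPR151 activator screen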
An asterisk follows results filed as active; x = not tested or not shown; ! = not confirmed by another sample.

SMILES | GPR151 activ | FBW7 activator | TEAD-YAP inh | MITF inh | GPR151 confirm | GPR119 ag
CC(C)N(C)Cc1nnnn1CC(=O)NC1(c2ccccc2)CC1 | 8.3* | 0 | -1 | 10 | 0 | 3
CCc1ccc(C2C(C(C)=O)=C(O)C(=O)N2CCNCCO)cc1 (centres undefined) | 5.4* | 0 | 3 | 10 | 0 | 8
CCOC(=O)c1c(NC(=O)C2C3C=CC(C3)C2C(=O)O)sc2c1CCCCC2 (centres undefined) | 5.5* | 0 | 16 | 5 | 0 | -7
COc1ccc(O[C@H]2C=C[C@@H](c3ccccc3)O[C@@H]2COC(=O)CC/C(C)=N/O[C@@H](C)CN2CCCCc3nc(C)c(C)cc32)cc1 | 1 | 0 | x | 2 | x | x
Cc1ccc2ncc(C(=O)Nc3cc(C)on3)c(=O)n2c1 | 8.2* | 0 | -20 | 9 | 0 | -3
CCCCCCSc1nc2sc3c(c2c(=O)n1-c1ccc(OC)cc1)CC(C)(C)OC3 | 9.7* | 0 | 3 | -6 | 1 | 16
COc1ccc(-c2noc(CC(=O)Nc3cccc(C)n3)n2)cc1 | 5.5* | 0 | 2 | 4 | 1 | -8
CC1CCN(Cc2nnnn2CCCC(=O)N(C)C2CCOC2)CC1 (centres undefined) | 8.7* | 0 | 3 | 4 | -1 | -6
CCOC(=O)/C(=C\c1ccco1)NC(=O)c1ccccc1I | 12* | 0 | 9 | 11 | 0 | 6
COC(=O)c1cccc(NC(=O)/C(=C\c2ccco2)NC(=O)c2ccco2)c1 | 5.5* | 0 | 7 | 13 | 0 | -6
COC(=O)CN1C(=O)C2(OCCCO2)c2cc(C)ccc21 | 1 | 0 | 1 | 6 | x | x
CCCCCn1c(SCC(=O)Nc2ccccc2Cl)nc2cc(C(=O)NCc3ccco3)ccc2c1=O | 0 | 0 | 17 | 11 | x | x
COc1cc(OC)cc(C(=O)NCc2nnc(SCC(=O)N3N=C(c4cccs4)CC3c3ccc(F)cc3)n2Cc2ccccc2)c1 (centres undefined) | 2 | 0 | -6 | 0 | x | x
COc1ccc(OC)c(NC(=O)c2ccccc2C(F)(F)F)c1 | 6.6* | 0 | 6 | -5 | 1 | -2
COC(=O)CCC(=O)NCC1Cc2cc(C)cc(-c3cc(C(C)=O)ccc3F)c2O1 (centres undefined) | 0 | 0 | -8 | -7 | x | x
COC(=O)c1cc(NC(=O)c2cccs2)c(=O)n2c(=O)c3c(C)c(C)sc3[nH]c12 | 0 | 0 | -5 | 2 | x | x
Nc1ccccc1NC(=O)c1ccccc1Cl | 0 | 1 | -21 | 11 | x | x
COc1cc([N+](=O)[O-])ccc1-c1ccc(/C=N/NC(C)=O)o1 | 2 | 0 | 2 | 0 | x | x
CCCN(CCC)CCc1cccc2c1CC(=O)N2 | 12*! | 0 | -4 | -9 | 0 | -9
CCN1CCN(S(=O)(=O)c2cc(C(=O)Nc3cccc(C)c3)ccc2F)CC1 | 6.1* | 0 | -4 | 9 | -1 | -7
CC1CCC2(CC1)NC(=O)N(CC(=O)NC(=O)NCc1ccccc1)C2=O (centres undefined) | 5.5* | 0 | 1 | 17 | 0 | -4
Cc1ccccc1C(=O)Nc1c2c(nn1-c1ccc(Cl)cc1)CS(=O)(=O)C2 | -1 | 0 | -1 | 5 | x | x
CN(C)CCCNc1ccc(S(N)(=O)=O)cc1[N+](=O)[O-] | 5.7* | 1 | 2 | 8 | 0 | 3
COc1ccc(N/C=C(/C#N)c2nc(-c3ccccc3)cs2)cc1 | 10.0* | 0 | -3 | 4 | -1 | -14
CCOc1ccc(/C=C(/C#N)c2nc(-c3ccc(Br)cc3)cs2)c(OCC)c1 | 0 | 0 | 5 | 0 | x | x
SMILES | GPR151 activ | FBW7 activator | TEAD-YAP inh | MITF inh | GPR151 confirm | GPR119 ag
O=C(NCCCc1ccncc1)C1CC12CCN(C(=O)c1cc(-c3ccccc3)no1)CC2 (centres undefined) | 6.1* | 1 | 6 | 17 | 1 | 5
O=C(Cc1ccc(N2CCC(NCCn3ccnc3)CC2)cc1)NCCc1cccc(F)c1 | 6.0* | 0 | -2 | -8 | -1 | -9
COc1ccc(-c2noc(CC(=O)Nc3cc(C)on3)n2)cc1 | 0 | 0 | 2 | 9 | x | x
CS(=O)(=O)c1ccccc1C(=O)NCCc1ccc(Cl)cc1Cl | 1 | 0 | -8 | 3 | x | x
CCOC(=O)CSc1nnnn1-c1ccccc1OCC | 1 | 0 | -5 | 8 | x | x
Cc1ccc(N2CCN(S(=O)(=O)c3cc(C(=O)Nc4cc(Cl)cc(Cl)c4)ccc3F)CC2C)cc1 (centres undefined) | 5.7* | 0 | 5 | 11 | 0 | 4
OCCC1CN(Cc2cnn(-c3cccc(Cl)c3)c2)CCN1Cc1ccccc1 (centres undefined) | 0 | 0 | 9 | 1 | x | x
O=C(/C=C/c1ccc2nccnc2c1)c1ccccc1 | 1 | 0 | -10 | 2 | x | x
CC(=O)c1cccc(NC(=O)/C(=C/c2ccco2)NC(=O)c2ccco2)c1 | 1 | 0 | -10 | 0 | x | x
COc1ccc(Cl)cc1NC(=O)CN1CCC(n2nnc3ccccc32)CC1 | 5.3* | 0 | -23 | 14 | 0 | -2
CC(C)n1c(Nc2ccc(N3CCOCC3)cc2)nc2c(Nc3ccc(N4CCOCC4)cc3)ncnc21 | -1 | 0 | 11 | 13 | x | x
COc1cccc(Nc2nnc(SCC(=O)NNC(=O)C3CCC3)s2)c1 | -2 | 0 | 12 | -5 | x | x
COc1cc(NC(=O)Nc2ccc(-c3nc4ccccc4o3)cc2)cc(OC)c1OC | 5.6* | 0 | -40 | -9 | 0 | 7
CCOC(=O)c1sc(NC(=O)C2CC=CCC2C(=O)O)c(C(=O)OCC)c1C (centres undefined) | 3 | 0 | 6 | 4 | x | x
CC(=O)c1ccc(-[n+]2cc([O-])on2)cc1 | 2 | 0 | -67 | -10 | x | x
O=C(CN(Cc1ccccc1)S(=O)(=O)c1cc(Cl)ccc1Cl)N1CCCC1 | 3 | 0 | -2 | 22 | x | x
O=C(CSc1ncnc2c1nnn2Cc1ccc(F)cc1)Nc1ccc2c(c1)OCO2 | 0 | 1 | 5 | 3 | x | x
CC(C)CNCC(O)COC1CCCc2ccccc21 (centres undefined) | 2 | 0 | 0 | 35 | x | x
CCOC(=O)N1CCN(C(=O)Cn2nnnc2CN2CCCCCC2)CC1 | -1 | 0 | -2 | 2 | x | x
CCOC(=O)c1sc2nc(N)c(C#N)c(-c3ccc(Cl)cc3)c2c1N | 6.6* | 0 | 2 | -2 | 0 | -12
Cc1cc(C)cc(NC(=O)c2cnc3ccc(C)cn3c2=O)c1 | -1 | 0 | 6 | -3 | x | x
O=C(/C=C/c1ccccc1Cl)NC1=NCCS1 | 0 | 0 | -78 | 9 | x | x
CCCN(CCC)S(=O)(=O)c1ccc(C(=O)Nc2nc3c(ccc4ccccc43)s2)cc1 | -1 | 0 | 8 | -4 | x | x
CCCCCCSc1nc2sc3c(c2c(=O)n1-c1ccc(C)cc1)CC(C)(C)OC3 | 1 | 0 | 1 | 10 | x | x
N#CC1=C(N)Oc2n[nH]c(-c3cccc([N+](=O)[O-])c3)c2C1c1ccc(Cl)c(Cl)c1 (centres undefined) | 7.9* | 0 | 3 | 5 | -1 | -6
CCN(CC)CCCN(C)C(=O)Cc1nc(-c2ccc(OC)cc2)no1 | 5.0* | 0 | -5 | 4 | 0 | 0

Bioassay records (PubChem BioAssay)
